# From PubChem BioAssay
# Activity calls are given as the source filed them.
# Columns and labels:
# Albumin (Bos taurus) = Albumin (Bos taurus) (UniProt P02769); assay: compounds binding labelled BSA control protein – biochemical, small-molecule microarray, Alexa647 label, 635/667 nm fluorescence, artefact control for SMM control protein annotation, profiling panel (AID 1118); settings: BSA-A647 binding, fluorescence 635 nm, higher = more signal;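 further: score merges 667 nm emission intensity and signal-to-noise per printed compound spot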
# [1] = probe aXIP binding to arrayed compounds – biochemical, NeuroSMM set, 635/667 nm fluorescence, primary screen (AID 1119); settings: small-molecule microarray, higher = more signal, called active from +8 up or from −8 down;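 further: probe is the protein aXip251-270 applied at 1 µg/mL to compound-printed slides; binding of probe to printed compounds measured as 667 nm fluorescence plus signal to noise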
# [2] = probe aNOTCH3 binding on compound microarray – biochemical, small-molecule microarray, 635/667 nm fluorescence, primary screen (AID 1120); settings: higher = more signal;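 further: probe is a biotin-tagged antibody raised against NOTCH3 rather than NOTCH3 protein; score merges spot fluorescence near 667 nm with spot signal to noise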
# [3] = probe aNOTCH2 binding on compound microarray – biochemical, small-molecule microarray, 635/667 nm fluorescence, primary screen (AID 1121); settings: higher = more signal;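 further: score merges feature fluorescence read at 667 nm with its signal to noise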
# [4] = target: Carbonic anhydrase 2 (Homo sapiens) (UniProt P00918); assay: compounds binding carbonic anhydrase 2 – biochemical, small-molecule microarray, Alexa647-labelled CAII, profiling panel (AID 1122); settings: CAII-A647 binding fluorescence, higher = more signal
# [5] = COS7 lysate on small-molecule microarray, probe aHis, 635 nm (AID 1123); settings: COS7 cell lysate, fluorescence, higher = more signal;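 further: z-score combines 667nm fluorescence intensity with signal-to-noise per printed compound spot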
# [6] = probe aLAP1 signal on lysate-treated microarray – cell lysate, small-molecule microarray, COS7 lysate, primary screen (AID 1124); settings: probe aLAP1, fluorescence, higher = more signal;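 further: lysate comes from COS7 cells expressing LAP1 and is applied at 0.3 µg/mL; score merges spot fluorescence near 667 nm with signal-to-noise over triplicate slides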
# Sam68 (KHDRBS1) = assay: compounds binding KHDRBS1 protein – biochemical, small-molecule microarray, 635 nm fluorescence, primary screen (AID 1125); settings: higher = more signal;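 further: score merges 667 nm channel intensity with signal to noise over triplicate slides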
# [7] = tested on: Chordin-like protein 2 (CHRDL2); assay: compounds binding chordin-like 2 – biochemical, small-molecule microarray, 635 nm fluorescence, primary screen (AID 1126); settings: fluorescence 635 nm, higher = more signal;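 further: printed compound slides probed with Chrdl2 protein at 4 µg/mL for 1 h at 4 C; score merges 667 nm emission intensity with signal to noise over three replicate slides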
# [8] = target: Concanavalin-A (Canavalia ensiformis) (UniProt P02866); assay: compounds binding concanavalin A lectin – biochemical, small-molecule microarray, Alexa647 label, 635 nm, artefact control for SMM control protein annotation, primary screen (AID 1127); settings: ConA-A647 binding fluorescence, higher = more signal;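 further: z combines 667 nm emission intensity with signal-to-noise across three replicate slides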
# [9] = compounds binding Alexa647 anti-His antibody – biochemical, small-molecule microarray, 635 nm fluorescence, artefact control for SMM control protein annotation, primary screen (AID 1128); settings: higher = more signal;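 further: score merges feature fluorescence with signal-to-noise for each printed compound spot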
# [10] = tested on: Human papillomavirus type 1a E7 protein (residues 1-88); assay: HPV1a E7 small-molecule binders, primary screen, biochemical, small-molecule microarray, residues 1-88, 635 nm (AID 1129); settings: small-molecule microarray binding, fluorescence 635 nm; higher = more signal
# [11] = target: Focal adhesion kinase 1 (Homo sapiens) (UniProt Q05397); assay: PTK2 protein binding on printed compound slides – biochemical, small-molecule microarray, 635/667 nm fluorescence, BSA, DTT, primary screen (AID 1130); settings: 635 nm fluorescence, higher = more signal;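 further: composite of spot emission at 667 nm and signal to noise over triplicate slides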
# [12] = tested on: Fibrinogen (Alexa647-labelled); assay: Alexa647-fibrinogen binding to printed small molecules – biochemical, small-molecule microarray, 635/667 nm fluorescence, artefact control for SMM control-protein annotation, profiling panel (AID 1131); settings: fibrinogen-A647 binding fluorescence, higher = more signal;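 further: z-score merges 667 nm fluorescence with per-spot signal-to-noise over triplicate slides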
# [13] = target: Follistatin (Homo sapiens) (UniProt P19883); assay: FST protein binding to printed compounds – biochemical, small-molecule microarray, 635/667 nm fluorescence, primary screen (AID 1132); settings: 635 nm fluorescence, higher = more signal
# [14] = target: Fibroblast growth factor 2 (Homo sapiens) (UniProt P09038); assay: basic fibroblast growth factor binding to printed compounds – biochemical, small-molecule microarray, 635/667 nm fluorescence, primary screen (AID 1133); settings: FGF2, fluorescence 635/667, higher = more signal
# [15] = JC-1 mitochondrial potential readout, lung cancer cells – cell-based, A549, JC-1 fluorescence, basal, 24 h, 100 nL, profiling panel (AID 1138); settings: higher = more signal;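 further: A549 lung adenocarcinoma cells under basal conditions with no added stimulus; test concentration not given here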
# Lefty1 = Lefty1 protein binding to printed compounds – biochemical, small-molecule microarray, 635/667 nm fluorescence, primary screen (AID 1139); settings: fluorescence 635/667, higher = more signal
# [16] = tested on: wheat germ agglutinin (Triticum aestivum), Alexa647-labelled; assay: Alexa647-WGA lectin binding to printed small molecules – biochemical, small-molecule microarray, 635/667 nm fluorescence, artefact control for SMM control-protein annotation, profiling panel (AID 1140); settings: WGA-A647 binding, 635 nm fluorescence, higher = more signal;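 further: score merges 667 nm feature emission with signal to noise over triplicate slides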
# [17] = target: Luciferin 4-monooxygenase (Photinus pyralis) (UniProt P08659); assay: inhibition of purified Photinus pyralis luciferase – biochemical, luminescence, purified enzyme, 2006 set, primary screen (AID 1141); settings: purified firefly luciferase, SteadyGlo luminescence, 30 min; higher = more signal, called active from +8 up or from −8 down;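 further: cell-free assay with purified firefly luciferase at 100 ng per well in PBS; test concentration not given here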
# Chain of Luciferin 4-monooxygenase (Photinus pyralis) (P08659 whole entry, looked up): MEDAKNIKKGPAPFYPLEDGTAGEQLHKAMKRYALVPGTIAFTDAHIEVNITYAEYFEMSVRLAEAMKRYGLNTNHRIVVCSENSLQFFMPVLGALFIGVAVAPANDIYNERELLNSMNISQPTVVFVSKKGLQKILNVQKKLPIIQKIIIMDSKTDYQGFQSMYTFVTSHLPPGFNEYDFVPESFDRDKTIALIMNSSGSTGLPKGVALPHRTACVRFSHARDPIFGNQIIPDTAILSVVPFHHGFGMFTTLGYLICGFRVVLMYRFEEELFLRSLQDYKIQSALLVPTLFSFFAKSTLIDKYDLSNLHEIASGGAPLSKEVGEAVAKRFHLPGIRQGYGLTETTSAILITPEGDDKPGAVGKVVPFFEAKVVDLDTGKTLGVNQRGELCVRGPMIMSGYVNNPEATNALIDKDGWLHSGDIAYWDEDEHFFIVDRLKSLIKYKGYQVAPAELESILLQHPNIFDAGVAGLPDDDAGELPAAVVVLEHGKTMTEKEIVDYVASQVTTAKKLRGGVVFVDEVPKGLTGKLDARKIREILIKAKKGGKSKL
# Chain of Concanavalin-A (Canavalia ensiformis) (P02866 whole entry, looked up): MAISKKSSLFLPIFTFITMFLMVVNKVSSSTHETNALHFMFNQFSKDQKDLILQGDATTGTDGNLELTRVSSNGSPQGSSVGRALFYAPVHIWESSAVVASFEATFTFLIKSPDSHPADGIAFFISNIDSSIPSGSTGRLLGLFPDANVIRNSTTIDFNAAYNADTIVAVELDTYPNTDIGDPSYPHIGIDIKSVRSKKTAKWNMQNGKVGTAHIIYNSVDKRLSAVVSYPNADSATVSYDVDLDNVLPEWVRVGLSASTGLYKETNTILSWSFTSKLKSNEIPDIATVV
# Chain of Fibroblast growth factor 2 (Homo sapiens) (P09038 whole entry, looked up): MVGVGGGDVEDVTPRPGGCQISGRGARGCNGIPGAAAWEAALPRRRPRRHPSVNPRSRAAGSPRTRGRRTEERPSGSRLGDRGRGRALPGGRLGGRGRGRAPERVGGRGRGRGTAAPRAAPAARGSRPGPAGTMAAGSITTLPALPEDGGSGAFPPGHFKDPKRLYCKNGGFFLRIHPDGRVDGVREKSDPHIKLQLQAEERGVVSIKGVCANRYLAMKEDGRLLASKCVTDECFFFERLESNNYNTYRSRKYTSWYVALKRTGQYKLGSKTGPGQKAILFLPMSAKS
# Chain of Follistatin (Homo sapiens) (P19883 whole entry, looked up): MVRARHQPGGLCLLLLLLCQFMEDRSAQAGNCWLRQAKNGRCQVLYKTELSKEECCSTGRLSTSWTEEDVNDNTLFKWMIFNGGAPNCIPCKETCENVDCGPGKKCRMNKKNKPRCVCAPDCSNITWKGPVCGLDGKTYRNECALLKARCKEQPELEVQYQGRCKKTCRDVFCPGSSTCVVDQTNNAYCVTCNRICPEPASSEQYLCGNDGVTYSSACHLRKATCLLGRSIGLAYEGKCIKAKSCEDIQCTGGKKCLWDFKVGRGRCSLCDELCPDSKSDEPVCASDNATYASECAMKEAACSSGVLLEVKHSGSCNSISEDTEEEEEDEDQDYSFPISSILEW
# Chain of Albumin (Bos taurus) (P02769 whole entry, looked up): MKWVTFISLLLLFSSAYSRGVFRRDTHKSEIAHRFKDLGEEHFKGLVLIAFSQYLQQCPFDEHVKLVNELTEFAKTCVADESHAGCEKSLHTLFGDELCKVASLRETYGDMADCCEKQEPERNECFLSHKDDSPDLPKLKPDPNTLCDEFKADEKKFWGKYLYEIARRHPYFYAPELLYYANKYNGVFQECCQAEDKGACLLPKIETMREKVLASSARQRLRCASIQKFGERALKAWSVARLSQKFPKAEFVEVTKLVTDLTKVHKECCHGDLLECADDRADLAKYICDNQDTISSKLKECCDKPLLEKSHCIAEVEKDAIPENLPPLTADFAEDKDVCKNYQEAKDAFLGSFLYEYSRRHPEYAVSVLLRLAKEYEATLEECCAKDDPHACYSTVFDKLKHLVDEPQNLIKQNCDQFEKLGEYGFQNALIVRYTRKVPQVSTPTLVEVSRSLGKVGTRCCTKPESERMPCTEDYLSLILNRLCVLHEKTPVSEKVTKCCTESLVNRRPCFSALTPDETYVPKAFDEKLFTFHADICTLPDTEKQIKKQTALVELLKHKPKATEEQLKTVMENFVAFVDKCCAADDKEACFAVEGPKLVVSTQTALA
# Chain of Focal adhesion kinase 1 (Homo sapiens) (Q05397 whole entry, looked up): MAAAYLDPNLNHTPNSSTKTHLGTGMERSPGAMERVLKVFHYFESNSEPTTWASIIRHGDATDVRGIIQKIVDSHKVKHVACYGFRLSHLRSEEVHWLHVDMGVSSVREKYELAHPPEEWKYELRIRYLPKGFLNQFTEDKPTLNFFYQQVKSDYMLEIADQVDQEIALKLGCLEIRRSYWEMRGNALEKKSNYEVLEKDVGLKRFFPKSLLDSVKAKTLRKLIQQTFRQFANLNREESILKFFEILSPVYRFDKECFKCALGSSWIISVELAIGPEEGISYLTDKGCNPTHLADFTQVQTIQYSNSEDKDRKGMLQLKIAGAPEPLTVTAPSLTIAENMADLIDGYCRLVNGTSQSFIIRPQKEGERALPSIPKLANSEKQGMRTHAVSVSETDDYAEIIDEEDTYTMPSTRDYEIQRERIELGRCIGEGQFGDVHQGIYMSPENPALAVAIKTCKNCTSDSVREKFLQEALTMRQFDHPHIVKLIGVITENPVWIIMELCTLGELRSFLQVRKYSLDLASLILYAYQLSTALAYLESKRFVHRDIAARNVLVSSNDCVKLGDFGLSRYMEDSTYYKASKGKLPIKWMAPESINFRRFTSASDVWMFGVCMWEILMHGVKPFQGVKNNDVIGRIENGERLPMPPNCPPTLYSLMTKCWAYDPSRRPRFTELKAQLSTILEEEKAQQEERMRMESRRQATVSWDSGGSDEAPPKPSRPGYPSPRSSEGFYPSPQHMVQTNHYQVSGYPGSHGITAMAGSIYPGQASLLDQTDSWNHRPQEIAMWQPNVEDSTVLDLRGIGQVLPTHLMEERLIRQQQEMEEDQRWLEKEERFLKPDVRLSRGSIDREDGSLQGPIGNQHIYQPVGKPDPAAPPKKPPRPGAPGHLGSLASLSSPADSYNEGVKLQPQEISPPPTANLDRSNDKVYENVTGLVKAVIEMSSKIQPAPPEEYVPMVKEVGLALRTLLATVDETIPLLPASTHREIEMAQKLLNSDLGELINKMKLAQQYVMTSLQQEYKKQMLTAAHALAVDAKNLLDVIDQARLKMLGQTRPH
SMILES,composite z-score (Albumin (Bos taurus)),composite Z-score [1],composite z-score [2],composite z-score [3],composite z-score [4],composite z-score [5],composite z-score [6],composite z-score (Sam68 (KHDRBS1)),composite z-score [7],composite z-score [8],composite z-score [9],composite z-score [10],composite z-score [11],composite z-score [12],composite z-score [13],composite z-score [14],z-score [15],composite z-score (Lefty1),composite z-score [16],z-score [17]
COc1ccc(CCNC(=O)[C@@H]2c3ccccc3C(=O)N(Cc3cc(F)cc(C(F)(F)F)c3)[C@H]2c2ccc(CO)cc2)cc1,-0.0885,-0.795 (inactive),0.249,0.207,0.753,2.1,1.51,1.03,0.0818,0.198,0.634,0.544,0.137,0.227,1,0.409,3.34,-0.192,0.871,-1.13 (inactive)
COC(=O)C(CC#Cc1ccc2c(c1)[C@]1(C(=O)N2)[C@H](C(=O)NC[C@H](O)c2ccccc2)[C@H]2C(=O)O[C@H](c3ccccc3)[C@H](c3ccccc3)N2[C@@H]1c1ccc(O)cc1)C(=O)OC,0.41,1.05 (inactive),-0.0932,-0.126,0.683,0.84,-0.177,-0.165,-0.275,0.188,-0.716,-0.0341,0.105,-0.906,0.276,0.0859,-1.62,0.192,0.0123,-0.168 (inactive)
C=CC[C@H](OC(=O)Nc1ccc(SC)cc1)c1ccc(O)c(F)c1,0.333,0.514 (inactive),-0.246,-0.168,0.577,0.596,-0.172,-1.28,-0.174,-0.873,0.434,0.294,-0.502,-0.0381,0.137,0.244,-1.34,-0.173,0.541,-1.83 (inactive)
O=C1O[C@H](c2ccccc2)[C@H](c2ccccc2)N2[C@H]1[C@@H](C(=O)N1CCCCCCC1)[C@]1(C(=O)Nc3ccc(C#CCCO)cc31)[C@H]2c1ccc(O)cc1,0.777,9.39 (active),2.27,1.18,0.91,4.64,1.53,1.35,1.68,1.17,2.12,1.32,4.55,0.967,1.56,1.71,0.889,1.85,1.68,0.628 (inactive)
C=C(C(=O)CC[C@@H](OC(=O)c1ccccc1-c1ccccc1C(=O)O)c1cccc(OCCO)c1)C(C)C,-0.757,-0.88 (inactive),0.107,-0.0402,0.555,0.139,1.2,0.152,1.26,-0.539,0.256,-0.481,-0.285,-0.0661,1.53,1.54,0.282,1.69,0.58,-1.62 (inactive)
COc1ccc(CCNC(=O)[C@@]2(c3ccc([N+](=O)[O-])cc3)CC(=O)N(C3CCCCC3)[C@@H]2c2ccc(CO)cc2I)cc1,-0.127,0.931 (inactive),0.0293,0.0254,0.364,1.52,0.89,0.962,0.252,0.754,0.312,1.19,0.338,-0.0396,1.04,1.24,3.1,0.0241,0.402,-1.28 (inactive)
CCCCCCc1nc(-c2ccc(OC)nc2)c(C)c2c1[Si](C(C)C)(C(C)C)OC2,-0.854,0.268 (inactive),-0.122,-0.12,-0.195,-0.039,-0.459,0.18,0.492,-0.141,0.975,-0.461,0.0484,-0.52,0.553,0.0695,-0.498,0.524,-0.491,0.146 (inactive)
COc1cccc(C)c1NC(=O)O[C@H]1[C@H](OC(=O)Nc2ccc3c(c2)OCO3)[C@H](OC(=O)Nc2ccc3c(c2)OCO3)[C@@H](OC)O[C@@H]1CO,0.428,0.645 (inactive),0.473,-0.101,0.3,1.43,0.405,1.3,0.0955,1.17,1.61,1.27,0.197,0.993,1.3,0.662,0.123,0.802,0.7,-6.86 (inactive)
COC(=O)[C@@]1(Cc2ccc(F)cc2)[C@H]2c3cc(C(=O)N(C)C)n(CCF)c3C[C@H]2CN1C(=O)c1ccccc1,0.914,0.312 (inactive),-0.0044,0.057,0.733,2.6,0.89,0.706,-0.411,0.476,1.67,0.911,0.0655,0.911,-0.0051,-0.162,0.656,-0.45,0.338,-1.09 (inactive)
CCCCC(=C=CC[C@H](O)c1cccc(OCCO)c1)C[C@H](O)c1cc(Cl)cc(Cl)c1O,0.436,0.41 (inactive),-0.0288,-0.143,0.465,0.686,-0.151,1.03,0.0963,1.04,0.172,0.559,-0.0043,0.489,1.11,0.272,0.691,1.46,0.749,-0.677 (inactive)
